Assay results from PubChem BioAssay AID1159580 (chemical genetic matrix, 2015).
“And” between values parts separate entries of the source, which are not always exact repeats. Equal entries are not always repeated. About 2,000 (36%) of roughly 5,500 compounds were called active. Inconclusive results (about 18%) are left out. No stated cut-off is given here; in the data, active means normalized growth mostly below about 0.91 (no sharp cut-off); inconclusive means no clear call, values can overlap the other calls; inactive means mostly above about 0.92. This is one part of the list.

Assay: chemical genetic growth profiling, strain panel (AID 1159580);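 further: tested at 20 µM; growth read once vehicle control cultures reached saturation at 30 °C; 1 = growth at the plate median or of vehicle wells; lower values mean less growth of the strain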
Details: S. cerevisiae deletion strains, growth OD

Measured: normalized growth

Cc1cc(CC(=O)O)n(C)c1C(=O)c1ccc(Cl)cc1
inactive: locus YAL013W, strain DEP1, active compounds read low 1 | locus YAL021C, strain ccr4, active compounds read low 1 | locus YAL026C, strain drs2, active compounds read low 1.04 | locus YAL030W, strain snc1, active compounds read low 1.01 | locus YBL061C, strain skt5, active compounds read low 1.04 | locus YBR009C, strain hhf1, active compounds read low 0.999 | locus YBR021W, strain FUR4, active compounds read low 0.979 | locus YBR023C, strain chs3, active compounds read low 1.03 | locus YBR171W, strain sec66, active compounds read low 1.04 | locus YBR229C, strain ROT2, active compounds read low 0.997 | locus YBR231C, strain swc5, active compounds read low 1.02 | locus YBR279W, strain paf1, active compounds read low 1.02 | locus YCL011C, strain gbp2, active compounds read low 1.03 | locus YCL016C, strain dcc1, active compounds read low 1.04 | locus YCL029C, strain bik1, active compounds read low 1.02 | locus YCL061C, strain MRC1, active compounds read low 1.03 | locus YCL069W, strain vba3, active compounds read low 1.04 | locus YCR088W, strain abp1, active compounds read low 1.03 | locus YDL005C, strain med2, active compounds read low 1.02 | locus YDL035C, strain GPR1, active compounds read low 0.989 | locus YDL040C, strain nat1, active compounds read low 1.02 | locus YDL074C, strain BRE1, active compounds read low 0.978 | locus YDL101C, strain DUN1, active compounds read low 1 | locus YDL134C, strain PPH21, active compounds read low 1 | locus YDL185W, strain tfp1, active compounds read low 0.997 | locus YDL192W, strain arf1, active compounds read low 1.01 | locus YDR001C, strain nth1, active compounds read low 1.02 | locus YDR069C, strain doa4, active compounds read low 1.01 | locus YDR101C, strain arx1, active compounds read low 1.01 | locus YDR137W, strain rgp1, active compounds read low 1.04 | locus YDR150W, strain NUM1, active compounds read low 0.998 | locus YDR159W, strain sac3, active compounds read low 1.02 | locus YDR162C, strain NBP2, active compounds read low 0.997 | locus YDR195W, strain ref2 1.02 | locus YDR297W, strain sur2, active compounds read low 1.03 | locus YDR318W, strain mcm21, active compounds read low 1 | locus YDR334W, strain swr1, active compounds read low 1.03 | locus YDR335W, strain msn5, active compounds read low 1.03 | locus YDR388W, active compounds read low 0.998 | locus YDR392W, strain spt3, active compounds read low 1.02 | locus YDR502C, strain sam2, active compounds read low 0.995 | locus YEL003W, strain gim4, active compounds read low 1.02 | locus YEL037C, strain rad23, active compounds read low 1.02 | locus YEL061C, strain CIN8 (second series), active compounds read low 1.03 | locus YEL061C, strain CIN8, active compounds read low 1 | locus YER015W, strain faa2, active compounds read low 1.03 | locus YER016W, strain bim1, active compounds read low 1.04 | locus YER110C, active compounds read low 1 | locus YER111C, strain swi4, active compounds read low 1.02 | locus YER155C, strain BEM2 (second series), active compounds read low 1.01 | locus YER155C, strain BEM2, active compounds read low 0.982 | locus YER167W, strain BCK2, active compounds read low 0.992 | locus YFR010W, strain ubp6, active compounds read low 1.01 | locus YGL078C, strain dbp3, active compounds read low 1 | locus YGL086W, strain mad1, active compounds read low 0.998 | locus YGL167C, strain pmr1, active compounds read low 1.02 | locus YGL173C, strain kem1, active compounds read low 1.02 | locus YGL227W, strain vid30, active compounds read low 1.02 | locus YGL240W, strain doc1, active compounds read low 1 | locus YGL248W, strain PDE1, active compounds read low 0.998 | locus YGL253W, strain hxk2, active compounds read low 1.04 | locus YGR078C, strain PAC10, active compounds read low 0.988 | locus YGR135W, strain pre9, active compounds read low 0.988 | locus YGR229C, strain SMI1, active compounds read low 0.998 | locus YGR252W, strain gcn5, active compounds read low 0.945 | locus YHR013C, strain ard1, active compounds read low 1.05 | locus YHR027C, strain rpn1, active compounds read low 1.02 | locus YHR030C, strain SLT2, active compounds read low 1 and 1.02 | locus YHR079C, strain IRE1 (second series), active compounds read low 1 | locus YHR079C, strain IRE1, active compounds read low 1.02 | locus YHR094C, strain hxt1, active compounds read low 1 | locus YHR129C, strain ARP1, active compounds read low 0.998 | locus YHR142W, strain chs7, active compounds read low 1.05 | locus YHR200W, strain rpn10, active compounds read low 1.01 | locus YIL066C, strain RNR3, active compounds read low 0.994 | locus YIL073C, strain SPO22, active compounds read low 1.02 | locus YIL125W, strain kgd1, active compounds read low 1.01 | locus YIR030C, strain dcg1, active compounds read low 1.01 | locus YJL092W, strain hpr5, active compounds read low 1.03 | locus YJL095W, strain BCK1 (second series), active compounds read low 1.03 | locus YJL095W, strain BCK1, active compounds read low 0.959 and 1.01 | locus YJL115W, strain asf1, active compounds read low 1.01 | locus YJL129C, strain trk1, active compounds read low 1.06 | locus YJL134W, strain LCB3, active compounds read low 1 | locus YJL154C, strain vps35, active compounds read low 1.02 | locus YJL164C, strain tpk1, active compounds read low 1.02 | locus YJL166W, strain qcr8, active compounds read low 1.03 | locus YJL168C, strain set2, active compounds read low 1.01 | locus YJL187C, strain SWE1 (second series), active compounds read low 0.998 | locus YJL187C, strain SWE1, active compounds read low 1.01 | locus YJR043C, strain POL32, active compounds read low 0.997 | locus YJR066W, strain TOR1, active compounds read low 0.954
